High-throughput results as filed in PubChem.
An excerpt weighted towards active compounds, which were near 3.3% of everything screened.
14-3-3 Bad inh = disrupts binding of bovine 14-3-3 zeta to phospho-Bad peptide | P63103 | TR-FRET 14-3-3zeta/Dy647-pBad peptide displacement, 1 h | inhibition, % at 21.7 µM | 220,000 tested, 0.71% active | AID 781;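 active means inhibition above about 70%, limit read from the data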;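 further: 0% = full 14-3-3 plus peptide FRET controls and 100% = background without 14-3-3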
Target sequence (P63103 whole entry, looked up): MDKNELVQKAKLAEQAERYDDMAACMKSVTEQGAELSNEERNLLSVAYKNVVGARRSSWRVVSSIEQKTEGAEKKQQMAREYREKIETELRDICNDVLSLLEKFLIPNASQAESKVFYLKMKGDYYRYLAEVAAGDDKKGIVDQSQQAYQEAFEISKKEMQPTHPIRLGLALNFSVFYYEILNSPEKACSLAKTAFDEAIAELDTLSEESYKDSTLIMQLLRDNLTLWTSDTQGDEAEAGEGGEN
Bim-Mcl-1 = disrupts Bim peptide binding to human Mcl-1; Q07820; Bead-based flow cytometry, Bim peptide-Mcl-1 binding; inhibition, % at 10 µM; 190,000 tested, 0.1% active; AID 1009; in the data active means inhibition above about 40%;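 further: 0% = no compound tracer wells and 100% = peptide blocker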
Target sequence (Q07820 whole entry, looked up): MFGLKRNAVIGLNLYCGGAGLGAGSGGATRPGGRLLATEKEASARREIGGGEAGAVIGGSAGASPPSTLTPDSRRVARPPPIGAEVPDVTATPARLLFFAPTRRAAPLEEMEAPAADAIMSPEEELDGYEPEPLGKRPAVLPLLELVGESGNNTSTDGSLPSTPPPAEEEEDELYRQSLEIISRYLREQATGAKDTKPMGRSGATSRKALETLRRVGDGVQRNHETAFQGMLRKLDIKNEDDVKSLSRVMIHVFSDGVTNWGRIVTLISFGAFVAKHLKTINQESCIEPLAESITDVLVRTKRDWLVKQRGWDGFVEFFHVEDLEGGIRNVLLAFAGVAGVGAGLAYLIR
eIF4E 4G PPI = blocks eIF4E binding to eIF4G | P63073+Q04637 | TR-FRET eIF4E-eIF4GI(517-606) binding, 2 h | inhibition, % at 21.7 µM | 220,000 tested, 0.37% active;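 further: 0% = full FRET control wells and 100% = background wells lacking eIF4GI fragment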
Mcl1 Bid PPI = Mcl-1/Bid interaction inhibition; Q07820; TR-FRET Mcl-1/Bid-Dy647 peptide binding, 1536-well; inhibition, % at 21.7 µM; 220,000 tested, 0.97% active; AID 1021;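 active means compounds that cut the binding signal by more than half at the single screening dose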;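 further: His-tagged Mcl-1 with europium anti-His antibody binding Bid BH3 peptide; 0% = Mcl-1 plus peptide wells and 100% = peptide-only wells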
Mcl1-Noxa inh = disrupts binding of human Mcl-1 to Noxa peptide; Q07820; TR-FRET Mcl-1/Noxa peptide binding, 2 h; inhibition, % at 21.7 µM; 220,000 tested, 1.5% active; AID 1022;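 active means compounds that cut the protein-peptide binding signal by more than 50% relative to plate controls in a single-dose test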;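 further: His-tagged Mcl-1 with rhodamine Noxa BH3 peptide and terbium anti-His antibody; 0% = Mcl-1 plus Noxa peptide wells and 100% = peptide-only wells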
p47phox inh = blocks human p47phox regulatory protein of NADPH oxidases; p47phox/p22phox peptide binding, fluorescence polarization, 2 h; inhibition, % at 24.7 µM; 220,000 tested, 0.53% active; AID 1274;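 further: 0% = p47phox with labelled peptide and 100% = labelled peptide alone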
* hit, by the source's call; / = no result given; [ ] = another dose, or the depositor's remark.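 How the source made its calls, unless noted: active means inhibition above about 30% (limit read from the data); inactive means the rest.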

SMILES | 14-3-3 Bad inh | Bim-Mcl-1 | eIF4E 4G PPI | Mcl1 Bid PPI | Mcl1-Noxa inh | p47phox inh
CCN1CCc2c(sc(N)c2C#N)C1 | -1 | 1 | 1 | -13 | 44 | -57
COCCCNC(=O)c1ccccc1Oc1ccccc1 | -4 | 0 | -3 | -21 | 0 | -7
COc1ccc(N=C2S/C(=C\c3ccc(OCC(=O)O)cc3)C(=O)N2CCc2c[nH]c3ccccc23)cc1 | 69 | -10 | 20 | 49 | 70* | -6
COc1ccc(-n2cc(CNCc3cnc4ccccn34)c(-c3cccc(F)c3)n2)cc1 | -23 | 0 | -2 | -14 | 15 | -27
COc1cc(/C=N/NC(=O)C(=O)NCc2ccco2)ccc1O | -7 | 0 | -4 | -33 | 25 | -22
O=c1c(-c2c(O)cc(O)c3c(=O)cc(-c4ccc(O)cc4)oc23)c(-c2ccc(O)cc2)oc2cc(O)cc(O)c12 | 18 | / | 2 | -60 | 103* | -134
COC(=O)c1c(NC(=S)Nc2ccc(C(=O)N3CCOCC3)cc2)sc2c1CCC2 | -13 | -2 | 0 | -40 | 5 | -30
O=C(/C=C/c1ccc(F)cc1)c1ccccc1Br | -4 | -6 | 3 | 2 | 18 | -33
COc1ccccc1NS(=O)(=O)c1ccc(NN=C2CCCC2)c([N+](=O)[O-])c1 | 20 | -2 | 67*[fluorescence artefact?] | -2 | 13 | 8
O=C(COc1ccc2c(c1)CCC2)N1CCc2ccccc21 | 1 | 2 | -2 | 90* | 49 | -13
NNC(=O)c1ccc(N2CCCCCC2)c([N+](=O)[O-])c1 | -8 | -4 | -1 | -32 | 23 | 1
CCN1C(=O)/C(=C/C=C2\C=CN(CC)c3ccccc32)SC1=S | -10 | 6 | -1 | 49 | 64* | -13
CCOc1ccc(OCC)c2sc(C)nc12 | 3 | 1 | 14 | -5 | 2 | 59*
Cc1ccc(-n2nc(C)c(=O)c(-c3ccccc3)c2NC(=O)c2cccs2)cc1 | 3 | / | 5 | 0 | 0 | -15
CC1CCN(C(=O)c2ccc3c(Cl)c4c(nc3c2)CCCC4)CC1 | -12 | 0 | 82* | -24 | 15 | -2
Cc1ccccc1S(=O)c1ccccc1C(=O)O (centres undefined) | 0 | / | -1 | -3 | 14 | -5
Clc1ccc(Cl)c(-c2nn3c(COc4ccccc4)nnc3s2)c1 | 7 | 3 | 34*[fluorescence artefact?] | 17 | -1 | -4
Cc1cc(NC(=O)CSc2nnc(NCc3ccccc3)s2)no1 | 2 | / | 94* | -20 | 3 | -19
O=C(Nc1ccc(S(=O)(=O)Nc2nccs2)cc1)/C(=C/c1ccccc1Cl)NC(=O)c1ccccc1 | 6 | -12 | -9 | -68 | 94* | -29
COc1ccc(C(=O)NC(CC(=O)O)c2cc([N+](=O)[O-])ccc2Cl)c(SC)c1 (centres undefined) | -20 | 0 | -3 | -15 | 24 | -8
CC(C)(CO)NCC(O)Cn1cc(C=O)c2ccccc21 (centres undefined) | 100* | -1 | 1 | -14 | 16 | 2
Cn1c(CC(=O)Nc2ccc(Cl)c(Cl)c2)nnc1SCC(=O)N1CCN(c2ccccc2)CC1 | 0 | 0 | -2 | -14 | 17 | -9
c1ccc(Oc2cccc(OCCn3cncn3)c2)cc1 | 65 | -1 | -10 | 59* | 32 | 7
COc1ccc2c(-c3cc4ccc(OCc5ccc(F)cc5)cc4oc3=O)cc(=O)oc2c1 | 92*[fluorescence artefact?] | 0 | 15 | 56* | -2 | 37*
Cc1ccc([N+](=O)[O-])cc1NC(=O)Cc1cccs1 | 56 | 0 | 37* | -21 | 56* | -5
SMILES | 14-3-3 Bad inh | Bim-Mcl-1 | eIF4E 4G PPI | Mcl1 Bid PPI | Mcl1-Noxa inh | p47phox inh
CC(C)Nc1nc(NC(C)C)nc(Oc2ccc(=O)n(C)n2)n1 | -14 | -4 | -1 | -22 | 0 | -4
CCc1c(C)sc(NC(=O)OC)c1C(N)=O | -7 | -4 | 3 | -10 | -1 | -7
CCOc1cccc(-c2csc(C3COc4ccccc4O3)n2)c1 (centres undefined) | 3 | -31 | 18 | -15 | -17 | -2
Cc1ccc(Cl)cc1NC(=S)N1CCC(c2ccccc2)C1 (centres undefined) | -21 | 1 | 2 | -47 | 7 | 0
N#CCCn1c(C2CCCCC2)nc2ccccc21 | -8 | -5 | 6 | 8 | 24 | -8
Cn1c(SCC(=O)Nc2ccc3nc(SCC(=O)N4CCCC4)sc3c2)nnc1-c1ccc(N)cc1 | -2 | 0 | 0 | 24 | 100* | -6
CCC1(C)Cc2c(sc3nnn(CC(=O)Nc4ccccc4C)c(=O)c23)CO1 (centres undefined) | -5 | 0 | 0 | 19 | 54* | -5
O=C(NC(=S)Nc1cc(-c2nc3ccccc3[nH]2)ccc1Cl)c1ccc2c(c1)OCO2 | 53 | -8 | 2 | 59* | 1 | -22
CCOC(=O)c1ccc(Nc2ccc(-c3ccc(OC)c(OC)c3)nn2)cc1 | 81* | -3 | -4 | 13 | 32 | -1
CC(C)c1ccc(Nc2c([N+](=O)[O-])c(=O)n(C)c3ccccc23)cc1 | 8 | / | -3 | -11 | -5 | -9
Cc1oc(-c2cccc3ccccc23)nc1CN1CCC[C@H]1CO | -9 | 0 | -1 | -35 | -1 | -4
Cc1ccc2c(CC(=O)OCc3csc(C)n3)coc2c1 | 12 | -4 | 2 | -10 | 14 | -5
COC(=O)C1=C(C)N(C)C(=O)NC1c1cc2c(cc1[N+](=O)[O-])OCO2 (centres undefined) | 1 | 0 | 4 | -23 | 52* | -3
C=CCS/C(N)=N\N=C\c1cc(Br)cc([N+](=O)[O-])c1O | -2 | / | 1 | 5 | 4 | -10
COC(=O)N/N=C/c1ccc(-c2ccc(Cl)cc2Cl)o1 | 8 | / | -2 | -9 | -12 | -11
Cc1ccc(C)c(S(=O)(=O)Nc2ccc(O)c(Sc3ncn[nH]3)c2)c1 | 5 | / | 7 | -45 | 8 | -8
CCOc1ccc(Nc2ncnc3c2cnn3Cc2ccccc2)cc1 | 80* | 0 | 0 | 2 | -12 | -1
O=C(COC(=O)CCN=C1NS(=O)(=O)c2ccccc21)NC1CCCCCCC1 | 3 | / | -3 | -24 | -13 | -13
CCOC(=O)C1CCN(c2c(NCCCN3CCCCC3)c(=O)c2=O)CC1 | -3 | / | -4 | -86 | -11 | -9
CC(C)(C)OC(=O)N1CCC2(CC1)C(C#N)=C(N)OC1=C2C(=O)CCC1 | -3 | -3 | 2 | -22 | 47 | 0
Cc1cc(C(=O)O)ccc1-n1c(C)ccc1C | 0 | 2 | 7 | 57* | 78* | -25
N#C/C(=C(/O)c1ccc(-c2cccc([N+](=O)[O-])c2)o1)c1nc2ccccc2s1 | 92* | -1 | 25 | 15 | 88* | 11
CC1CCN(C2(O)C(=O)Nc3ccc(Br)cc32)CC1 (centres undefined) | 83* | 93* | 5 | -16 | -1 | -2
C/C=C(\C)C(=O)Nc1cccc(C2=NOC3(C2)C[C@@H](C(N)=O)N(C(=O)/C(C)=C/C)C3)c1 (some centres undefined) | 1 | / | 96* | -36 | 1 | -8
